Test results taken from paper PMC7862700, “An all-to-all approach to the identification of sequence-specific readers for epigenetic DNA modifications on cytosine”.

Assays:
Experiment in all cases: DAPPL (digital affinity profiling via proximity ligation, sequencing); 10 mM Tris-HCl pH 7.5, 50 mM NaCl, 1 mM DTT, 4% glycerol, room temperature, 30 min; GST-TFs on glutathione beads, 16-mer random dsDNA library, 0.1% formaldehyde crosslink after washing; high values mean tight binding
Conditions in all cases: protein: recombinant; tags: N-terminal GST; dsDNA, one strand shown
[1] = biological target: T1, FEV (Homo sapiens, UniProt Q99581 1-238)
T1 sequence: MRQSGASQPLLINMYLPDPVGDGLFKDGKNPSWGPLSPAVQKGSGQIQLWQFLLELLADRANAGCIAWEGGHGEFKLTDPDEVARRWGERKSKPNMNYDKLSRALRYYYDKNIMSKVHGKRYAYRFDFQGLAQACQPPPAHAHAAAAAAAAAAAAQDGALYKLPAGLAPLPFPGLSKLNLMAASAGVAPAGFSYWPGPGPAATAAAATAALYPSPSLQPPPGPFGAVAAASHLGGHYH
Procedure, shortened: (§1)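 After expression in yeast as GST fusions, human transcription factors were bound to glutathione beads, DNA-barcoded and mixed with a tag-only sample. The pools were incubated with 200 nmole of a 16-mer random double-stranded DNA library in Tris/NaCl/DTT/glycerol buffer (30 min, room temperature), washed and crosslinked with 0.1% formaldehyde. Proximity ligation with BsaI/T4 ligase ran for 1 h at 37 °C, before PCR amplification and sequencing on an Illumina NextSeq500. Binding signal is a hexamer's read frequency for a factor divided by its frequency for the tag-only sample.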

[2] = biological target: ETV5 (Homo sapiens, UniProt P41161 1-510)
ETV5, sequence (P41161 whole entry): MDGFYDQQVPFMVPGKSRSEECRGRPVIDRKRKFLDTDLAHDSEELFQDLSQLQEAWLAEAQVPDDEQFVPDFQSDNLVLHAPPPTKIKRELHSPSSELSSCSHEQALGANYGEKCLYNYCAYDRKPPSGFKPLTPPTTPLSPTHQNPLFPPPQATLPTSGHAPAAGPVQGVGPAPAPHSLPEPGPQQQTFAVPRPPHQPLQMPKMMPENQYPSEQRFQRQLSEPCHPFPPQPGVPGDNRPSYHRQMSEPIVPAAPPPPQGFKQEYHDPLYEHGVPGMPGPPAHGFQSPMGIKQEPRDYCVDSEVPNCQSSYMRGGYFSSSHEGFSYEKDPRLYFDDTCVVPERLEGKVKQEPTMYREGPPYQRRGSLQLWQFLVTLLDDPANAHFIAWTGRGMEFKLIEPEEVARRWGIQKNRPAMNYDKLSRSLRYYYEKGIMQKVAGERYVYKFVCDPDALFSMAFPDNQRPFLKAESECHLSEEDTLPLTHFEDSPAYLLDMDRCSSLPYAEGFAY
Procedure, shortened: as §1

[3] = biological target: T2, SPIC (Homo sapiens, UniProt Q8N5J4 1-248)
T2 sequence: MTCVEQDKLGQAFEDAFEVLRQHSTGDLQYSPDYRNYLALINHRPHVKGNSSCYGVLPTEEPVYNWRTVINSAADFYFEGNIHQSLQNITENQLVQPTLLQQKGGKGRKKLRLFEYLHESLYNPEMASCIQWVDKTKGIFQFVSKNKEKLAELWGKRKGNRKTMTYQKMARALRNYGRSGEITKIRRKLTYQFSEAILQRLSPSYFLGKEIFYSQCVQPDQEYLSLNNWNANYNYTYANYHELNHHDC
Procedure, shortened: as §1

[4] = biological target: ELF4 (Homo sapiens, UniProt Q99607 1-663)
ELF4, sequence (Q99607 whole entry): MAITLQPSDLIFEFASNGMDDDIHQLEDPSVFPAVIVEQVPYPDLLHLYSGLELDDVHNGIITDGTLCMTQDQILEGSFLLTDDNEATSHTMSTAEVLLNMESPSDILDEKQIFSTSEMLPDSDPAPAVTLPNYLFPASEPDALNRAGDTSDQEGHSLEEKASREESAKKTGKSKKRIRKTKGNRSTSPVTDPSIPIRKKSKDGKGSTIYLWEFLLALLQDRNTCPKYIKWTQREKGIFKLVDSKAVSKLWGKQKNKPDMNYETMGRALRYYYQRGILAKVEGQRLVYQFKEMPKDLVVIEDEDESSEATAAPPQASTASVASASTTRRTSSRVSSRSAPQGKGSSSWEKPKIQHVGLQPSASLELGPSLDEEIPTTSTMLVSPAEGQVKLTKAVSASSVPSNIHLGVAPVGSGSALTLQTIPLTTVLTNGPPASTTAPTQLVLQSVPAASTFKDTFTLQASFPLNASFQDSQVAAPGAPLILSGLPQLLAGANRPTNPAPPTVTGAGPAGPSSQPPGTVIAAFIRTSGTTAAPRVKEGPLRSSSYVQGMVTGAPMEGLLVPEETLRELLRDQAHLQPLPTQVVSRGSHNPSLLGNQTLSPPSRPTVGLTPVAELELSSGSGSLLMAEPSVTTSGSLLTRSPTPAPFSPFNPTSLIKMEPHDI
Procedure, shortened: as §1

[5] = biological target: T3, ELK4 (Homo sapiens, UniProt P28324-2 1-405)
T3 sequence: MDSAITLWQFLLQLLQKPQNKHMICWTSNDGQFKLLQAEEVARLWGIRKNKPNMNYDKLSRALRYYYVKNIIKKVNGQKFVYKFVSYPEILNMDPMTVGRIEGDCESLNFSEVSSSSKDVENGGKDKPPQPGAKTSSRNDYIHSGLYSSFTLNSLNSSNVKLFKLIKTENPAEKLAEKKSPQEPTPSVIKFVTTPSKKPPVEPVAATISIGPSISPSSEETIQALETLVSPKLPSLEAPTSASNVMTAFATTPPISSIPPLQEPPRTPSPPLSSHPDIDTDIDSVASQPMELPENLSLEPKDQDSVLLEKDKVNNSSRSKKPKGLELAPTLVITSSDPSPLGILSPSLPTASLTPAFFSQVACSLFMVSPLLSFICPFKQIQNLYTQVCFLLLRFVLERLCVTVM
Procedure, shortened: as §1

[6] = biological target: T4, ETV2 (Homo sapiens, UniProt O00321 1-342)
T4 sequence: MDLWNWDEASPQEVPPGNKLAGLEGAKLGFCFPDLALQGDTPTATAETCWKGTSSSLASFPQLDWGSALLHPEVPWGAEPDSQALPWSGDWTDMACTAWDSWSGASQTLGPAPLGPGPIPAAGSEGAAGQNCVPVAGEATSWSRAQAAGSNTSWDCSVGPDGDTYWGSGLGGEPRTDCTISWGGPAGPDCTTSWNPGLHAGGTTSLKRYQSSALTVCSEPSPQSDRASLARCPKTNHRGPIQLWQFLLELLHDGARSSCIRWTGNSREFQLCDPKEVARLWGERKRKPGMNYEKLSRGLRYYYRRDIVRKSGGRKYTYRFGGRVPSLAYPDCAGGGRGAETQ
Procedure, shortened: as §1

[7] = biological target: T5, ELF3 (Homo sapiens, UniProt P78545 1-371)
T5 sequence: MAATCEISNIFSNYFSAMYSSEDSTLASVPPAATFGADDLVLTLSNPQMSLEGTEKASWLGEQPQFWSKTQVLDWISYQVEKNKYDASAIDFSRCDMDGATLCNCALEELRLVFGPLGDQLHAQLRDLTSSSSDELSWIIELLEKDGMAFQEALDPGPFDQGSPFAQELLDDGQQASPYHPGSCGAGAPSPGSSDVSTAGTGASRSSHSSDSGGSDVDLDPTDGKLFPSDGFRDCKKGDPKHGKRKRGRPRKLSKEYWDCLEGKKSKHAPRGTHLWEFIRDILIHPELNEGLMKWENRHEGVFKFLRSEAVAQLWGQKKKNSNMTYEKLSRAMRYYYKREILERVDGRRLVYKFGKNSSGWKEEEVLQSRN
Procedure, shortened: as §1

[8] = biological target: ETV1 (Homo sapiens, UniProt P50549 1-477)
ETV1, sequence (P50549 whole entry): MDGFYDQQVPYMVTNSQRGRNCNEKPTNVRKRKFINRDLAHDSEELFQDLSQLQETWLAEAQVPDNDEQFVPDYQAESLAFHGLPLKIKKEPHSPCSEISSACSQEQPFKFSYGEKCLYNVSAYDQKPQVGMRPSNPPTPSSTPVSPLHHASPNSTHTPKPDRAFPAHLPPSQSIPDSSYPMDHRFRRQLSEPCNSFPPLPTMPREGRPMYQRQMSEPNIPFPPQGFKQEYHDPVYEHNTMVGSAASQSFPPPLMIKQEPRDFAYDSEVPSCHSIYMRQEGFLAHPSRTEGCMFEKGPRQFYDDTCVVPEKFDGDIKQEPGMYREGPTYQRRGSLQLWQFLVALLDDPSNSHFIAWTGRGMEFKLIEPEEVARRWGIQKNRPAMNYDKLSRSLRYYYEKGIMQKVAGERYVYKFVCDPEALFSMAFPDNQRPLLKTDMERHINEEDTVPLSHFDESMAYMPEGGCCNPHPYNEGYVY
Procedure, shortened: as §1

[9] = biological target: T6, ERF (Homo sapiens, UniProt P50548 1-548)
T6 sequence: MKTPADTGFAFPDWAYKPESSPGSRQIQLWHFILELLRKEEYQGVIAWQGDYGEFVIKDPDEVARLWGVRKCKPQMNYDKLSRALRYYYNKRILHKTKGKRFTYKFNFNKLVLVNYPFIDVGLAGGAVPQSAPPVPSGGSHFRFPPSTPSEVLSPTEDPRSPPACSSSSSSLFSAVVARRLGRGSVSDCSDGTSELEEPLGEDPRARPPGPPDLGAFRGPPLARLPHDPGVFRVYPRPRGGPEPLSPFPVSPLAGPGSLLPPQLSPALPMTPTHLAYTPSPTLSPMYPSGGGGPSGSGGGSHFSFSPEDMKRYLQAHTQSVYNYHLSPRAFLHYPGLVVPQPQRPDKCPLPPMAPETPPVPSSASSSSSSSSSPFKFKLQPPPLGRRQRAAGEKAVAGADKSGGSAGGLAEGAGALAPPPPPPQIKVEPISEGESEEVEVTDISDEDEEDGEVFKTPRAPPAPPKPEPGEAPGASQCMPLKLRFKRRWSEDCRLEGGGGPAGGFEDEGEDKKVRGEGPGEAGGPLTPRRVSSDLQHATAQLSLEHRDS
Procedure, shortened: as §1

[10] = biological target: T7, ETV3L (Homo sapiens, UniProt Q6ZN32 1-361)
T7 sequence: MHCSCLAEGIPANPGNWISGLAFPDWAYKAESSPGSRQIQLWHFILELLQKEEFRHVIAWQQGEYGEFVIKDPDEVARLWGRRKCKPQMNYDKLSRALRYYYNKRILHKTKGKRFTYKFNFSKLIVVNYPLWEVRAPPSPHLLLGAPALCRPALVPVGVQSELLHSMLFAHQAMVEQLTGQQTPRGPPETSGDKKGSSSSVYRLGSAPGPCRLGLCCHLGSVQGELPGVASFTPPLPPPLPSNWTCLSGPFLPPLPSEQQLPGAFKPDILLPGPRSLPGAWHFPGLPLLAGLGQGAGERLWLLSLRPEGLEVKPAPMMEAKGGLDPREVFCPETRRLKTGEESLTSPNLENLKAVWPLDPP
Procedure, shortened: as §1

[11] = biological target: T8, ETS2 (Homo sapiens, UniProt P15036 1-469)
T8 sequence: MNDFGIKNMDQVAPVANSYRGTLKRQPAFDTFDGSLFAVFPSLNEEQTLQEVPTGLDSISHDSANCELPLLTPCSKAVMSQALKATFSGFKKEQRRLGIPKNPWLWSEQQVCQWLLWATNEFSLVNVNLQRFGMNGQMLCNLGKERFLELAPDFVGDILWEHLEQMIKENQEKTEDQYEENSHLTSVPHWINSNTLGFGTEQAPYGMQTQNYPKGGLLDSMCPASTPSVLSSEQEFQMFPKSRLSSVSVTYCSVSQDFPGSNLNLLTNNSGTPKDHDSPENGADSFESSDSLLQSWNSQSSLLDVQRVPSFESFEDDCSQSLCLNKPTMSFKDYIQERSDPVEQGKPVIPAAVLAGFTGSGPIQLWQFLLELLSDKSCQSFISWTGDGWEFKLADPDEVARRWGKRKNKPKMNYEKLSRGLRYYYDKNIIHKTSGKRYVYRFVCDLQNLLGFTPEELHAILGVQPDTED
Procedure, shortened: as §1

[12] = biological target: T9, SPDEF (Homo sapiens, UniProt O95238 1-335)
T9 sequence: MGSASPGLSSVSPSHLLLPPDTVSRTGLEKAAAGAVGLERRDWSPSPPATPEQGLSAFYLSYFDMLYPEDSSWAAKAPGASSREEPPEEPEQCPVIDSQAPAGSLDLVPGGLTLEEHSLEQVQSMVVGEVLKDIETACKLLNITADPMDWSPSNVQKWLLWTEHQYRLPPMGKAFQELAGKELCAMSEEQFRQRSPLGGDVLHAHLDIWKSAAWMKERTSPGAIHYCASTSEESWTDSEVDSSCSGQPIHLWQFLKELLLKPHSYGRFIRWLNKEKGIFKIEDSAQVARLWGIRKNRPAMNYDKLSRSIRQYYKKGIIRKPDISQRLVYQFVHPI
Procedure, shortened: as §1

[13] = biological target: ETV6 (Homo sapiens, UniProt P41212 1-452)
ETV6, sequence (P41212 whole entry): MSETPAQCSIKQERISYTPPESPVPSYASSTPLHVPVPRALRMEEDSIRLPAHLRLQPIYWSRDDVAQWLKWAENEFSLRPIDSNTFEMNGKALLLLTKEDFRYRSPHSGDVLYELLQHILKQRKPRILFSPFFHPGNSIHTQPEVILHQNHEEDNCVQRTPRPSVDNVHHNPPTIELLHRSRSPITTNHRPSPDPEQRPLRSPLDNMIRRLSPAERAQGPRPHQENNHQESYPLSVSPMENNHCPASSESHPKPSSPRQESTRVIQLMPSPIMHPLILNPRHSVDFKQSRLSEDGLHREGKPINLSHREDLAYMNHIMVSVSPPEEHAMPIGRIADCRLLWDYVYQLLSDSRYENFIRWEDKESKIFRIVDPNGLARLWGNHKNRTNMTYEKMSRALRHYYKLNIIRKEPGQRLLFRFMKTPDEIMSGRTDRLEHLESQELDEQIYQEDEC
Procedure, shortened: as §1

[14] = biological target: T10, ETV7 (Homo sapiens, UniProt Q9Y603 1-341)
T10 sequence: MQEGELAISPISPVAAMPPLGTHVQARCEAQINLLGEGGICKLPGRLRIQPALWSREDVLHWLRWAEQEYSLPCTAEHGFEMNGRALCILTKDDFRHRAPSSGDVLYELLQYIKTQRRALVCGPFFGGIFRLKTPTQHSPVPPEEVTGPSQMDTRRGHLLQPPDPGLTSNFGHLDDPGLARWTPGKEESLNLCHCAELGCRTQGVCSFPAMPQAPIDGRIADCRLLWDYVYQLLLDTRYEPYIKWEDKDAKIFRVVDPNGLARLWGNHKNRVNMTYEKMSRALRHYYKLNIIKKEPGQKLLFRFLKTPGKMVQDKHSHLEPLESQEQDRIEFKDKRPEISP
Procedure, shortened: as §1

[15] = biological target: T11, ETV3 (Homo sapiens, UniProt P41162-2 1-143)
T11 sequence: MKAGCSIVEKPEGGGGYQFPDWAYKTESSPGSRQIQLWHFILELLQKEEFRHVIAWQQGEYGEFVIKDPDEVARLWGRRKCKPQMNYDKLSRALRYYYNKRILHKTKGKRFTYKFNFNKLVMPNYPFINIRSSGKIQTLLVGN
Procedure, shortened: as §1

[16] = biological target: T12, ELF5 (Homo sapiens, UniProt Q9UKW6-2 1-255)
T12 sequence: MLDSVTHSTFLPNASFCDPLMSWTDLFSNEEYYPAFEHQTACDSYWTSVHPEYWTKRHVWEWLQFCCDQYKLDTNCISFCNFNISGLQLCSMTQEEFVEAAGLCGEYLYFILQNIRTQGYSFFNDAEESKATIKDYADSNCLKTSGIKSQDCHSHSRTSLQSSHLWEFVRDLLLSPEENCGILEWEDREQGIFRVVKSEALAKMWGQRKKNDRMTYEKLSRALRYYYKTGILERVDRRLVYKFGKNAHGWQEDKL
Procedure, shortened: as §1

Sequence	binding signal [1]	binding signal [2]	binding signal [3]	binding signal [4]	binding signal [5]	binding signal [6]	binding signal [7]	binding signal [8]	binding signal [9]	binding signal [10]	binding signal [11]	binding signal [12]	binding signal [13]	binding signal [14]	binding signal [15]	binding signal [16]
TGACTG	1.05 fold enrichment (6-mer frequency, TF over GST control)	1.03 fold enrichment (6-mer frequency, TF over GST control)	1.03 fold enrichment (6-mer frequency, TF over GST control)	1.09 fold enrichment (6-mer frequency, TF over GST control)	1.16 fold enrichment (6-mer frequency, TF over GST control)	1.09 fold enrichment (6-mer frequency, TF over GST control)	1.04 fold enrichment (6-mer frequency, TF over GST control)	1.03 fold enrichment (6-mer frequency, TF over GST control)	1.15 fold enrichment (6-mer frequency, TF over GST control)	1.16 fold enrichment (6-mer frequency, TF over GST control)	1.17 fold enrichment (6-mer frequency, TF over GST control)	1.05 fold enrichment (6-mer frequency, TF over GST control)	1.06 fold enrichment (6-mer frequency, TF over GST control)			
GCAATA		1.07 fold enrichment (6-mer frequency, TF over GST control)	1.16 fold enrichment (6-mer frequency, TF over GST control)	1.07 fold enrichment (6-mer frequency, TF over GST control)	1.11 fold enrichment (6-mer frequency, TF over GST control)	1.01 fold enrichment (6-mer frequency, TF over GST control)	1.09 fold enrichment (6-mer frequency, TF over GST control)	1.07 fold enrichment (6-mer frequency, TF over GST control)	1.03 fold enrichment (6-mer frequency, TF over GST control)		1.04 fold enrichment (6-mer frequency, TF over GST control)	1.04 fold enrichment (6-mer frequency, TF over GST control)	1.03 fold enrichment (6-mer frequency, TF over GST control)	1.08 fold enrichment (6-mer frequency, TF over GST control)	1.04 fold enrichment (6-mer frequency, TF over GST control)	
GTATGG	1.01 fold enrichment (6-mer frequency, TF over GST control)	1.02 fold enrichment (6-mer frequency, TF over GST control)	1.08 fold enrichment (6-mer frequency, TF over GST control)	1.02 fold enrichment (6-mer frequency, TF over GST control)	1.01 fold enrichment (6-mer frequency, TF over GST control)	1.03 fold enrichment (6-mer frequency, TF over GST control)	1.04 fold enrichment (6-mer frequency, TF over GST control)	1.16 fold enrichment (6-mer frequency, TF over GST control)	1.25 fold enrichment (6-mer frequency, TF over GST control)	1.03 fold enrichment (6-mer frequency, TF over GST control)	1.01 fold enrichment (6-mer frequency, TF over GST control)		1.01 fold enrichment (6-mer frequency, TF over GST control)	1.02 fold enrichment (6-mer frequency, TF over GST control)		1.03 fold enrichment (6-mer frequency, TF over GST control)
